Assay results reported in PubChem BioAssay (EPA / NIEHS).
Calls of active or inactive are those of the source. The calls were made as follows: active = hit-call score of the fitted dose curve at least 0.9, where 1 is the maximum; inactive = score below 0.9.

Legend:
[1] = read-out: Monocyte Chemoattractant Protein-1 (MCP1), CCL2 (gene 6347); experiment: BSK_BF4T_MCP1: BioMAP Diversity Plus: BF4T Assay for Monocyte Chemoattractant Protein-1 (MCP1) Biomarker Activity (AID 2284259); conditions: primary human bronchial epithelial cells with fibroblasts
Method in brief: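 Co-culture of bronchial epithelial cells and dermal fibroblasts dosed with chemical; MCP-1 measured by ELISA 24 h later. Activity fitted in positive direction versus DMSO; cytotoxicity checked by SRB staining in parallel cultures.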

[2] = read-out: Intercellular Adhesion Molecule 1 (ICAM1), ICAM1 (gene 3383); experiment: BSK_BF4T_ICAM1: BioMAP Diversity Plus: BF4T Assay for Intercellular Adhesion Molecule 1 (ICAM1) Biomarker Activity (AID 2284260); conditions: primary human bronchial epithelial cells with fibroblasts
Method in brief: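 Co-culture of human bronchial epithelial cells and dermal fibroblasts exposed 24 h to chemical; cell-surface ICAM-1 quantified by ELISA. Parallel SRB total-protein staining assessed cytotoxicity; activity fitted relative to DMSO.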

[3] = read-out: Interleukin-8 (IL8), CXCL8 (gene 3576); experiment: BSK_MyoF_IL8: BioMAP Diversity Plus: MyoF Assay for Interleukin-8 (IL8) Biomarker Activity (AID 2284261); conditions: primary human lung fibroblasts
Method in brief: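 IL-8 levels were measured by ELISA in human lung fibroblasts harvested 24 h after compound addition. Responses were analysed as gain of signal over the DMSO baseline.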

[4] = read-out: CD90, THY1 (gene 7070); experiment: BSK_BF4T_CD90: BioMAP Diversity Plus: BF4T Assay for CD90 Biomarker Activity (AID 2284262); conditions: primary human bronchial epithelial cells with fibroblasts
Method in brief: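 Co-culture of human bronchial epithelial cells and dermal fibroblasts, 24 h compound exposure. Cell-surface CD90 measured by ELISA relative to DMSO; parallel SRB total-protein staining for cytotoxicity.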

[5] = read-out: Interleukin-8 (IL8), CXCL8 (gene 3576); experiment: BSK_BF4T_IL8: BioMAP Diversity Plus: BF4T Assay for Interleukin-8 (IL8) Biomarker Activity (AID 2284263); conditions: primary human bronchial epithelial cells with fibroblasts
Method in brief: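 Human bronchial epithelial cells with dermal fibroblasts co-culture; IL-8 measured by ELISA 24 hours after dosing, fitted vs DMSO. Cytotoxicity tracked in parallel cultures by SRB total-protein staining.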

[6] = read-out: Decorin, DCN (gene 1634); experiment: BSK_MyoF_Decorin: BioMAP Diversity Plus: MyoF Assay for Decorin Biomarker Activity (AID 2284265); conditions: primary human lung fibroblasts
Method in brief: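 Compound is added to lung fibroblast cultures; cells incubate 24 h; decorin is then measured by ELISA; the response is analysed upward against DMSO controls.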

[7] = read-out: KRT18 (gene 3875); experiment: BSK_BF4T_Keratin818: BioMAP Diversity Plus: BF4T Assay for Keratin 818 Biomarker Activity (AID 2284266); conditions: primary human bronchial epithelial cells with fibroblasts
Method in brief: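 Co-culture of human bronchial epithelial cells and dermal fibroblasts, chemical exposure 24 h. Keratin 8/18 measured by ELISA; positive-direction fit vs DMSO. SRB total protein run in parallel cultures for cytotoxicity.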

[8] = BSK_MyoF_SRB: Viability Assessment in the BioMAP Diversity Plus: MyoF Assay (AID 2284267); conditions: primary human lung fibroblasts;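 also: total protein by SRB absorbance in parallel cultures as cytotoxicity measure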
Method in brief: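 Human lung fibroblasts, 24 h after chemical dosing; total protein measured by 0.1% sulforhodamine B staining after 10% TCA fixation, read at 560 nm, fitted relative to DMSO baseline.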

[9] = read-out: Matrix Metallopeptidase 1 (MMP1), MMP1 (gene 4312); experiment: BSK_MyoF_MMP1: BioMAP Diversity Plus: MyoF Assay for Matrix Metallopeptidase 1 (MMP1) Biomarker Activity (AID 2284268); conditions: primary human lung fibroblasts
Method in brief: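 Lung fibroblast cultures were dosed with test chemicals and, after 24 h, MMP1 levels were measured by ELISA; responses were referenced to DMSO and analysed for increases.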

[10] = read-out: TIMP metallopeptidase inhibitor 1 (TIMP1), TIMP1 (gene 7076); experiment: BSK_MyoF_TIMP1: BioMAP Diversity Plus: MyoF Assay for TIMP metallopeptidase inhibitor 1 (TIMP1) Biomarker Activity (AID 2284269); conditions: primary human lung fibroblasts
Method in brief: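 Primary human lung fibroblasts, MyoF multiplex system; chemical exposure 24 h; TIMP-1 by ELISA; positive fitting direction vs DMSO control.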

[11] = read-out: Matrix Metallopeptidase 1 (MMP1), MMP1 (gene 4312); experiment: BSK_BF4T_MMP1: BioMAP Diversity Plus: BF4T Assay for Matrix Metallopeptidase 1 (MMP1) Biomarker Activity (AID 2284270); conditions: primary human bronchial epithelial cells with fibroblasts
Method in brief: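 Co-culture of human bronchial epithelial cells and dermal fibroblasts; MMP-1 levels measured by ELISA 24 hours after chemical dosing, relative to DMSO. Cytotoxicity checked in parallel cultures by SRB total-protein staining.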

[12] = read-out: Matrix Metallopeptidase 3 (MMP3), MMP3 (gene 4314); experiment: BSK_BF4T_MMP3: BioMAP Diversity Plus: BF4T Assay for Matrix Metallopeptidase 3 (MMP3) Biomarker Activity (AID 2284271); conditions: primary human bronchial epithelial cells with fibroblasts
Method in brief: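 Co-culture of human bronchial epithelial cells and dermal fibroblasts dosed 24 h; MMP-3 measured by ELISA, positive-direction fit versus DMSO. Cytotoxicity tracked by SRB total-protein staining (560 nm) in parallel cultures.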

[13] = read-out: Tissue plasminogen activator (tPA), PLAT (gene 5327); experiment: BSK_BF4T_tPA: BioMAP Diversity Plus: BF4T Assay for Tissue plasminogen activator (tPA) Biomarker Activity (AID 2284272); conditions: primary human bronchial epithelial cells with fibroblasts
Method in brief: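 tPA level quantified by ELISA at 24 h post-treatment in bronchial epithelial/dermal fibroblast co-cultures, gain of signal scored against DMSO baseline. Parallel cultures stained with 0.1% SRB (560 nm) to flag overt cytotoxicity.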

[14] = read-out: Plasminogen Activator Inhibitor-1 (PAI1), SERPINE1 (gene 5054); experiment: BSK_BF4T_PAI1: BioMAP Diversity Plus: BF4T Assay for Plasminogen Activator Inhibitor-1 (PAI1) Biomarker Activity (AID 2284273); conditions: primary human bronchial epithelial cells with fibroblasts
Method in brief: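 Co-culture of human bronchial epithelial cells and dermal fibroblasts exposed to compound for 24 h. PAI-1 measured by ELISA; activity fitted in positive direction versus DMSO. Parallel SRB staining assessed overt cytotoxicity.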

[15] = BSK_BF4T_SRB: Viability Assessment in the BioMAP Diversity Plus: BF4T Assay (AID 2284274); conditions: primary human bronchial epithelial cells with fibroblasts
Method in brief: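 Co-culture of human bronchial epithelial cells and dermal fibroblasts (BioMAP BF4T) exposed 24 h. Total protein by sulforhodamine B staining (0.1% SRB after 10% TCA fixation, 560 nm) in parallel cultures; fitted vs DMSO.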

[16] = read-out: urokinase Plasminogen Activator (uPA), PLAU (gene 5328); experiment: BSK_BF4T_uPA: BioMAP Diversity Plus: BF4T Assay for urokinase Plasminogen Activator (uPA) Biomarker Activity (AID 2284275); conditions: primary human bronchial epithelial cells with fibroblasts
Method in brief: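 Co-culture of human bronchial epithelial cells and dermal fibroblasts; uPA quantified by ELISA 24 hours after dosing, fitted relative to DMSO. Parallel SRB total-protein staining assessed overt cytotoxicity.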

[17] = read-out: Matrix Metallopeptidase 9 (MMP9), MMP9 (gene 4318); experiment: BSK_BF4T_MMP9: BioMAP Diversity Plus: BF4T Assay for Matrix Metallopeptidase 9 (MMP9) Biomarker Activity (AID 2284276); conditions: primary human bronchial epithelial cells with fibroblasts
Method in brief: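 Co-culture of human bronchial epithelial cells and dermal fibroblasts dosed for 24 h; MMP-9 quantified by ELISA and fitted upward versus DMSO. Cytotoxicity monitored in parallel cultures by SRB total-protein staining at the biomarker time point.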

[18] = read-out: Interleukin-8 (IL8), CXCL8 (gene 3576); experiment: BSK_IMphg_IL8: BioMAP Diversity Plus: IMphg Assay for Interleukin-8 (IL8) Biomarker Activity (AID 2284277); conditions: primary human endothelial cells with macrophages
Method in brief: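 Co-culture of human venular endothelial cells and macrophages exposed to chemicals for 24 h; IL-8 quantified by ELISA and compared against the DMSO baseline, with SRB total-protein staining in parallel cultures for cytotoxicity.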

[19] = read-out: Intercellular Adhesion Molecule 1 (ICAM1), ICAM1 (gene 3383); experiment: BSK_BE3C_ICAM1: BioMAP Diversity Plus: BE3C Assay for Intercellular Adhesion Molecule 1 (ICAM1) Biomarker Activity (AID 2284278); conditions: primary human bronchial epithelial cells
Method in brief: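 Primary human bronchial epithelial cells in BE3C system, 24 h after chemical dosing; cell-surface ICAM-1 measured by ELISA relative to DMSO. Parallel SRB staining (0.1% SRB after 10% TCA fixation, read at 560 nm) assessed cytotoxicity.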

Measured: outcome

OCC(O)CC(F)(F)C(F)(F)C(F)(F)C(F)(F)C(F)(F)C(F)(F)C(F)(F)C(F)(F)F (stereo unspecified)
inactive: [1] | [2] | [3] | [4] | [5] | [6] | [7] | [8] | [9] | [10] | [11] | [12] | [13] | [14] | [15] | [16] | [17] | [18] | [19]

OCC(F)(F)C(F)(F)C(F)(F)C(F)(F)C(F)(F)C(F)(F)CO
inactive: [1] | [2] | [3] | [4] | [5] | [6] | [8] | [9] | [10] | [11] | [12] | [13] | [14] | [15] | [16] | [17] | [18] | [19]

O=S(=O)(O)CCC(F)(F)C(F)(F)C(F)(F)C(F)(F)F
inactive: [1] | [2] | [3] | [4] | [5] | [6] | [8] | [9] | [10] | [11] | [12] | [13] | [14] | [15] | [16] | [17] | [18] | [19]

OCCCCC(F)(F)C(F)(F)C(F)(F)C(F)(F)F
inactive: [1] | [2] | [3] | [4] | [5] | [6] | [8] | [9] | [10] | [11] | [12] | [13] | [14] | [15] | [16] | [17] | [18] | [19]

C=C(C)C(=O)OCC(F)(F)C(F)(F)C(F)(F)C(F)F
inactive: [1] | [2] | [3] | [4] | [5] | [6] | [8] | [9] | [10] | [11] | [12] | [13] | [14] | [15] | [16] | [17] | [18] | [19]
